# These entries were drawn from the full list.
# aSyn 5UTR act = Activators via SNCA 5'UTR binding, MLPCN | alpha-synuclein 5'UTR reporter, activators screen | activity score, % (tested at 7.5 µM), hits read low | hit rate 7.1% among 300,000 | AID 1814; in the data active means activity score below about -60%
# The depositor's hits bear a star.
SMILES,aSyn 5UTR act
COC(=O)c1ccc(NC(=O)c2cccc(OC)c2)cc1,-255*
Cc1cccc(C(=O)NCCc2ccccc2)c1,-112*
COc1ccc(-c2cc3nc(C)cc(C)n3n2)cc1,-183*
O=C(/C=C/c1ccccc1)NCCOc1ccccc1,-64*
O=c1c(O)c(-c2cccs2)oc2ccc(Cl)cc12,-75*
CC1CCCCN1Cc1c(O)ccc2c(=O)c(-c3ccc(Cl)cc3)coc12 (stereo unspecified),-68*
O=[N+]([O-])c1ccc(N=NNc2ccccc2)cc1,-139*
O=C1c2ccccc2CN1c1ccccc1,-107*
Clc1ccc(-c2cn3cccnc3n2)cc1,-132*
O=C(CO/N=C/c1ccccc1O)N1CCc2ccccc21,-67*
CCOCC(=O)Nc1nc2ccc(OC)cc2s1,-89*
O=C(/C=C/c1ccccc1)Nc1ccc(Br)cn1,-125*
FC(F)(F)c1cnc(-c2cnc(-c3ccncc3)nc2)c(Cl)c1,-109*
Cc1cnn(C(=S)NCCc2ccccc2)c1,-136*
COc1cccc(-c2nn(C)c3sc(C(=O)Nc4ccc5c(c4)OCCO5)cc23)c1,-101*
COc1cc(/C=C2\COC/C(=C\c3ccc(O)c(OC)c3)C2=O)ccc1O,103
Cc1cccc(N(C)S(=O)(=O)c2ccc(-c3cc(C)no3)s2)c1,88
O=C(Nc1nc2ccc(S(=O)(=O)N3CCCC3)cc2s1)C1CCCCC1,72
CCCCC(=O)NC(c1cccs1)c1cc(Cl)c2cccnc2c1O (stereo unspecified),80
O=C(Nc1sc2c(c1C(=O)O)CCCC2)c1ccc(F)cc1,-94*
O=C(Nc1ccc(C(F)(F)F)cc1)c1ccccc1Br,-82*
Cc1ccc(-c2nn(-c3ccccc3)cc2CO)cc1,-104*
CCCC(=O)Nc1ccc(NC(=O)c2ccco2)cn1,-93*
CC(C)c1ccc(OCc2ccc(C(=O)N3CCCC3)o2)cc1,-144*
Cn1cc(/C=C/c2cc[n+](C)cc2)c2cc(Cl)ccc21,64
SMILES,aSyn 5UTR act
O=C(/C=C/c1ccccc1Cl)c1ccc(O)cc1,-360*
O=C(Nc1ccc(Cl)c(Cl)c1)c1ccncc1,-149*
CC(Oc1ccc(Cl)cc1Cl)c1nc(-c2ccccn2)no1 (stereo unspecified),-129*
CC(C)c1nc2oc3c(NCc4ccccn4)ncnc3c2c2c1COC(C)(C)C2,51
O=c1nc2c(-c3ccccc3F)n[nH]n2c2ccccc12,-146*
COc1ccc(/C=C/C(=O)Nc2ccccc2C(=O)NCC(c2ccc(OC)cc2)N(C)C)cc1 (stereo unspecified),-80*
O=C(CSCc1ccccc1)N=Nc1c(O)[nH]c2ccccc12,-79*
O=C(N/N=C/c1ccnc2ccccc12)c1ccccc1O,-62*
O=C(/C=C/c1ccc(-c2ccccc2)o1)c1ccccc1,-66*
CC(=O)Cn1ncc(Br)c(Br)c1=O,-87*
CN(Cc1cccnc1)C(=O)c1cc(COc2ccc3c(c2)CCCC3)on1,-127*
CCOC(=O)c1ccc(COc2ccc(C(C)C)cc2)o1,-129*
Cc1cc(C)n2cc(CSc3nc4ccccc4s3)nc2n1,-107*
CCCCCCCCCn1ccc(=N)cc1,82
Cc1ccccc1C(=O)N/N=C/c1cccc2ccccc12,-72*
O=C(Nc1ccc(NC(=O)c2cc3ccccc3o2)cc1)c1ccc2c(c1)OCCO2,71
CC(=O)[C@@]1(O)C(C)CC2C3C=C(C)C4=Cc5c(cnn5-c5ccccc5)C[C@]4(C)C3C(O)C[C@@]21C (stereo partly specified),81
C/C(=N\NC(=O)c1cccc(O)c1)c1ccc(NC(=O)Cc2ccccc2)cc1,-85*
COc1ccc(NC(=O)CSc2nnc(-c3cccc(O)c3)o2)cc1,-110*
CC1(C)CC(=O)c2c(nc(SCC(=O)Nc3nsc(-c4ccccc4)n3)c(C#N)c2-c2ccccc2)C1,74
COc1ccc(-c2cc(-c3c(O)c(OC)c4occc4c3OC)[nH]n2)cc1OC,-71*
Cc1ccc(-c2nc3c(=O)n(C)c4ccccc4c3o2)cc1,-72*
CCOc1ccccc1CNC(=O)c1cc2oc3ccccc3c2n1CC,66
CCOc1ccc(NC(=O)c2nsc(Cl)c2Cl)cc1,-117*
COc1cc(C(C#N)N2N=C(c3ccccc3)CC2c2ccccc2)ccc1O (stereo unspecified),-142*
SMILES,aSyn 5UTR act
O=C(CNC(=O)c1ccccc1C(=O)O)c1ccccc1,-127*
O=C(CSC(=S)N1CCSCC1)c1ccccc1,-94*
COc1ccccc1CC(=O)Nc1cc2oc3ccccc3c2cc1OC,-129*
CSc1nc(/C=C2\C=Nc3ccccc32)c(O)n1C,-152*
Cc1ccc(Oc2ccc(/C=N/O)cn2)cc1,-83*
CN1CCSc2ccc(C(=O)Nc3cc(F)ccc3F)cc21,-98*
Cc1csc(C(C#N)C(=O)c2cc3ccccc3o2)n1 (stereo unspecified),-145*
Cc1cccc(-c2noc(CN(C)C(=O)c3ccco3)n2)c1,-65*
CS(=O)(=O)NCc1ccc(C(=O)NCCOc2ccccc2)cc1,-120*
O=C(NCC1COc2ccccc2O1)c1ccccc1 (stereo unspecified),-137*
Cc1ccc(N/C=C/C(=O)c2ccc(C)cc2)cc1,-241*
Cc1cc(C(=O)CSc2ncccn2)c(C)n1Cc1ccco1,-69*
COc1ccc(NC(=O)/C=C/c2cccc(F)c2)cn1,-196*
C=CCSc1cc(C)nc2c(-c3ccccc3)cnn12,-74*
O=C1NC(c2ccccn2)Nc2sc3c(c21)CCC3 (stereo unspecified),-124*
COc1ccccc1N1CCN(C(=O)c2ccc3[nH]c(C)c(C)c3c2)CC1,72
O=C(Nc1cccnc1)c1cnc2ccccc2n1,-73*
Cc1ccc2c(CN(C)Cc3ccccc3)cc(=O)oc2c1C,-80*
O=c1c2ccccc2ncn1CCCOc1ccccc1[N+](=O)[O-],-150*
Cc1ccc(C(=O)N/N=C\c2ccccc2[N+](=O)[O-])cn1,-111*
O=C(c1ccc(-n2cccn2)cc1)N1CCc2ccccc2C1,-63*
C/C(=N/NC(=O)c1cccs1)c1cccc(N)c1,-86*
CC(C)(C)Cc1nc(-c2ccccn2)no1,-99*
Cc1ccc(-c2cn(-c3ccccc3)c(SCC(N)=O)n2)cc1C,-67*
CC(C)(C)C(=O)Nc1nc(-c2ccccc2)ns1,-146*
SMILES,aSyn 5UTR act
C=CC[n+]1c(-c2ccc(C)cc2)csc1Nc1ccc(NC(C)=O)cc1,100
O=C(c1cc(-c2ccc(Cl)cc2)on1)N1CCCCCC1,-148*
O=C(Nc1ccc2oc(-c3ccccc3)nc2c1)c1cccs1,-295*
N#C/C(=C\c1ccc(O)cc1)c1nc2ccccc2o1,-120*
Cc1ccc(S(=O)(=O)N/N=c2\oc3ccccc3cc2C(=O)Nc2cccc(C)c2)cc1,-85*
C/C(CC(=O)Nc1ccc2c(c1)OCCO2)=N\NC(=O)C(=O)Nc1ccccc1C,-74*
Cc1cc(C)n(CCc2nc(-c3ccc(-c4ccccc4)cc3)cs2)n1,-71*
COc1ccccc1C(=O)Nc1ccc(Br)cc1C,-96*
Fc1ccc(F)c(NC(=S)NCCc2ccccc2)c1,-93*
N#Cc1nc(-c2cccc3ccccc23)oc1NCCN1CCCCC1,-63*
O=c1[nH]c(/C=C/c2cccc3ccccc23)nc2ccccc12,-104*
Cc1cc(NC(=O)c2ccccc2Cl)no1,-68*
CCOC(=O)c1sc(=NC(=O)c2cccs2)n(C)c1C,-122*
Cc1ccc(SSc2cc(C)ccc2N)c(N)c1,-203*
CSc1ccccc1NC(=S)Nc1cccc(C(F)(F)F)c1,-64*
COc1ccc(-c2nc(CN3CCN(c4cc(C)nc(C)c4)CC3)c(C)o2)c2ccccc12,68
